ADAM17 inh: ADAM17 inhibition, QFRET primary screen; P78536; recombinant ADAM17, EDANS/DABCYL FRET peptide cleavage; inhibition, % at 6.95 µM; 0.83% of 370,000 active; AID 720648;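 active = inhibition above the mean of compounds lying between control limits plus 3 SD, set per campaign, cut at about 8.5% in these data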;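 note: 0% = DMSO-only wells as the low control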
Target sequence (P78536 215-824 limits assumed): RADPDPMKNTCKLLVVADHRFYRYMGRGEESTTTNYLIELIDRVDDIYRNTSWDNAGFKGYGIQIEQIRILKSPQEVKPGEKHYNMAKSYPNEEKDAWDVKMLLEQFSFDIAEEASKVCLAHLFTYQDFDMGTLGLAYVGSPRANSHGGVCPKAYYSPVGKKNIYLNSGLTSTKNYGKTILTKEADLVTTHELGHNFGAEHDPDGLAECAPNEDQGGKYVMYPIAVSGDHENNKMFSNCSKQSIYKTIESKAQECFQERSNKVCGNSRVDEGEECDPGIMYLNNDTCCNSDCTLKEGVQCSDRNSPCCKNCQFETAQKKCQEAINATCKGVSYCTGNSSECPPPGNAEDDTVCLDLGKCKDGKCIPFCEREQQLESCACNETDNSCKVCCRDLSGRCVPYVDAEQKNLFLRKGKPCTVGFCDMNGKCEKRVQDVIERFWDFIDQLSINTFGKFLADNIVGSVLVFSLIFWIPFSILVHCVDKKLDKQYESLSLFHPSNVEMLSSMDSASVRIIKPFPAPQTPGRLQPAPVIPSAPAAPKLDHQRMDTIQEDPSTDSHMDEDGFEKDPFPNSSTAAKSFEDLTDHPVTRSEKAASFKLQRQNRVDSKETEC
ADAM10 inh: inhibitors of human ADAM10. O14672. recombinant ADAM10, EDANS/DABCYL FRET peptide cleavage, 3 h. inhibition, % at 7 µM. 0.62% of 370,000 active. AID 720582;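 active = inhibition above a per-campaign cutoff equal to the mean of compounds falling between control-based bounds plus 3 SD, cut at about 20% in these data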;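 note: 0% = DMSO wells while the 100% control is not disclosed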
NPR1 activator: GC-A (human) enzyme activation; P16066; HEK293 GC-A cells, cGMP TR-FRET, EC30 ANP; 0% at EC30 ANP, 100% saturating ANP; activation, % at 10 µM; 0.14% of 370,000 active; in the data active = activation above about 40%
FAS TE block: FAS thioesterase (human) inhibition. recombinant FAS-TE, OMFH fluorogenic substrate, fluorescence endpoint. inhibition, % at 15 µM. 0.67% of 360,000 active;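 active = compounds whose normalised, plate-corrected inhibition of enzyme fluorescence in the single-dose primary screen is 50% or more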;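 note: 0% = DMSO with enzyme and 100% = substrate without enzyme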
NPR2 activator: GC-B (human) receptor activation | HEK293-GC-B cells, CNP EC30, cGMP TR-FRET; 0% at EC30 CNP, 100% saturating CNP | activation, % at 10 µM | 0.11% of 370,000 active | AID 1920062;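 active = activation at 10 µM reaching about 35% in either raw or pattern-adjusted values, limit read from the data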
ADAM10 confirm: human ADAM10 inhibition, confirmation | shares compounds with ADAM10 inh | ADAM10 QFRET peptide cleavage, EDANS fluorescence | inhibition, % at 6.95 µM | 1% of 2,100 active;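 active = inhibition above about 20% chosen separately for each screening run, limit read from the data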;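 note: 0% = DMSO wells and 100% = marimastat wells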
ADAM17 ctr: inhibits human ADAM17 in ADAM10 exosite counter-screen; 0.5% of 2,100 active; inhibition, % at 6.95 µM; shares compounds with ADAM10 inh; ADAM17 QFRET peptide cleavage, EDANS fluorescence;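 active = mean triplicate inhibition above the solvent-only control wells' mean plus 3 SD, cut at about 12% in these data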;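 note: 0% = DMSO wells and 100% = marimastat wells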
ADAM10 ctr: counter-screen for ADAM17 exosite inhibitors: inhibitors of human ADAM10. shares compounds with ADAM17 inh. recombinant ADAM10, EDANS/DABCYL FRET peptide cleavage, 3 h. inhibition, % at 6.95 µM. 47% of 2,900 active;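 active = mean inhibition over the triplicate runs exceeds the activity threshold set in the earlier primary screen, cut at about 20% in these data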;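 note: 0% = DMSO wells and 100% = marimastat wells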
ADAM17 confirm: confirmation of inhibitors of human ADAM17 | shares compounds with ADAM17 inh | inhibition, % at 6.95 µM | 65% of 2,900 active | recombinant ADAM17, EDANS/DABCYL QFRET peptide cleavage;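 active = mean inhibition across replicates above the hit cutoff set in the primary screen, cut at about 8.5% in these data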;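 note: 0% = DMSO wells and 100% = marimastat wells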
Numbers without * were called inactive; x = not tested or not shown. Most compounds without a hit are left out; they make up all but 2% or so of the library.

SMILES	ADAM17 inh	ADAM10 inh	NPR1 activator	FAS TE block	NPR2 activator	ADAM10 confirm	ADAM17 ctr	ADAM10 ctr	ADAM17 confirm
Cc1ccc(S(=O)(=O)N(C(=O)c2ccncc2)c2ccc(OC(=O)c3ccncc3)c3ccccc23)c(C)c1	x	x	x	46	x	x	x	x	x
Cc1ccc(C)c(N(CC(=O)Nc2cc(Cl)ccc2Oc2ccccc2)S(C)(=O)=O)c1	10*	29*	-26	33	-20	6	3	24*	13*
Cc1cccc(C)c1N(CC(=O)Nc1cc(Cl)ccc1Oc1ccccc1)S(C)(=O)=O	8.8*	30*	-34	33	-34	6	3	26*	16*
Nc1cccc(Nc2nc(OC(C(F)(F)F)C(F)(F)F)nc(OC(C(F)(F)F)C(F)(F)F)n2)c1	27*	58*	4	22	-4	0	0	60*	30*
Cc1ccc(SCc2c(-c3ccccc3)nn(C)c2Cl)cc1	0	3	-4	26	-4	x	x	x	x
C=CCNC(=O)c1ccc([N+](=O)[O-])c(Cl)c1	-2	7	-2	0	7	x	x	x	x
CN(CC(=O)Nc1ccc(Cl)c(C(F)(F)F)c1)C(=O)CC1Sc2ccccc2NC1=O (centres undefined)	14*	33*	-6	49	-6	1	0	26*	13*
COc1ccc(NC(=O)c2cc(-c3cc(Cl)ccc3OC)n[nH]2)c(OC)c1	13*	29*	38	17	25	7	2	35*	18*
C[C@H](NC(=O)c1nc[nH]c1C(=O)NCc1ccc(CNC(=O)OC(C)(C)C)cc1)C(=O)OC(C)(C)C	4	11	3	17	9	x	x	x	x
COc1cc(CNc2ncnc3c2ncn3[C@H]2CN(Cc3cccc(C(F)(F)F)c3)C[C@@H](CO)O2)cc(OC)c1OC	9.7*	23*	-3	3	-2	1	-1	14	10*
Cc1cc(C)cc(C(=O)OCCCN(C)C2CN(Cc3cn(Cc4ccccc4F)nn3)S(=O)(=O)C2)c1 (centres undefined)	-5	-3	-1	x	1	x	x	x	x
FC(F)(F)c1ccc(Cn2ccc3ccc(-c4ccc5ccn(Cc6ccccc6)c5c4)cc32)cc1	-8	-23	-4	x	-3	x	x	x	x
CC(CCc1ccccc1)NC(=O)c1ccc(C(=O)NC(C)CCc2ccccc2)cc1 (centres undefined)	-3	-11	-7	-10	-9	x	x	x	x
Cc1cccc(NC(=O)C2C(c3ccccc3)C2(Cl)Cl)c1 (centres undefined)	11*	21*	-3	29	-7	5	2	24*	14*
COc1cc(C(=O)Nc2ccc(S(=O)(=O)N3CCc4ccccc43)cc2)cc(OC)c1OC	11*	26*	4	27	4	6	2	26*	16*
Cc1ccc(-n2c(SCC(=O)Nc3ccc4cn[nH]c4c3)nnc2-c2ccccc2)cc1	6	5	-18	x	-19	x	x	x	x
Cc1ccccc1CN1CCCCC(NC(=O)c2c(F)cccc2F)C1=O (centres undefined)	2	-6	1	x	-3	x	x	x	x
Cn1nc(C(C)(C)C)cc1C(=O)N1CCCCC1c1cc(C(=O)Nc2cccc3c2CCCC3)no1 (centres undefined)	12*	21*	-5	19	7	7	2	18	9.2*
O=C1NC(Cc2ccccc2)c2nc3cc(F)ccc3c(=O)n2-c2ccc(Cl)cc21 (centres undefined)	-5	-4	-8	x	-3	x	x	x	x
